Assay results published in the supplement of paper PMC6279402.
Where a name gives a salt, the structure may show the parent alone. ± gives the standard deviation of the averaged measurements.

Tested on: A549
Assay: relative viability (normalised to negative control = 1, bortezomib = 0) (fraction); higher = less cytotoxic
Conditions: inflammatory serum-free RHB-A with cytokines + LPS, 5 d + 24 h CellTiter-Blue
Procedure: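 A549 KRAS-mutant NSCLC cells, pre-treated 5 µM GSK126 or vehicle (DMSO), were seeded at 250 cells/well in 384-well plates in serum-free RHB-A medium with inflammatory cytokines/LPS and treated with Selleck kinase inhibitor and NCI oncology compounds at 30 or 300 nM in triplicate, refreshed at 48 h. Viability was read by CellTiter-Blue after 5 d plus 24 h and normalised per plate with cellHTS2 (mean of bortezomib positive control = 0, mean of negative control = 1).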

[1] = compound 30 nM, GSK126 pretreatment: 5 uM GSK126
[2] = compound 30 nM, GSK126 pretreatment: none (vehicle)
[3] = compound 300 nM, GSK126 pretreatment: 5 uM GSK126
[4] = compound 300 nM, GSK126 pretreatment: none (vehicle)

Compound: CNC(=O)c1cc(COc2nnc(Nc3ccc(Cl)cc3)c3ccoc23)ccn1 [Telatinib (BAY 57-9352)]
- relative viability [1]: 0.896 ± 0.11
- relative viability [2]: 0.887 ± 0.073
- relative viability [3]: 0.967 ± 0.13
- relative viability [4]: 0.91 ± 0.13

Compound: CO[C@H]1C[C@@H]2CC[C@@H](C)[C@@](O)(O2)C(=O)C(=O)N2CCCC[C@H]2C(=O)O[C@H]([C@H](C)C[C@@H]2CC[C@@H](OP(C)(C)=O)[C@H](OC)C2)CC(=O)[C@H](C)/C=C(\C)[C@@H](O)[C@@H](OC)C(=O)[C@H](C)C[C@H](C)/C=C/C=C/C=C/1C [Deforolimus(MK-8669)]
- relative viability [1]: 0.574 ± 0.039
- relative viability [2]: 0.591 ± 0.02
- relative viability [3]: 0.548 ± 0.03
- relative viability [4]: 0.523 ± 0.041

Compound: O=C(Nc1cccc(Cl)c1)Nc1ncc(CCNc2ncnc3ccsc23)s1 [SNS-314 Mesylate]
- relative viability [1]: 0.763 ± 0.13
- relative viability [2]: 0.639 ± 0.054
- relative viability [3]: 0.689 ± 0.16
- relative viability [4]: 0.505 ± 0.1

Compound: O=C(c1ccc(OCCN2CCCCC2)cc1)c1c(-c2ccc(O)cc2)sc2cc(O)ccc12 [Raloxifene HCl; Raloxifene hydrochloride]
- relative viability [1]: 0.955 ± 0.064
- relative viability [2]: 0.897 ± 0.094
- relative viability [3]: 0.961 ± 0.043
- relative viability [4]: 0.987 ± 0.058

Compound: O=C(NOCC1CC1)c1ccc(F)c(F)c1Nc1ccc(I)cc1Cl
- relative viability [1]: 0.441 ± 0.038
- relative viability [2]: 0.55 ± 0.088
- relative viability [3]: 0.256 ± 0.014
- relative viability [4]: 0.312 ± 0.033

Compound: S=C(NCc1ccc2c(c1)OCO2)N1CCN(c2ncnc3c2oc2ccccc23)CC1 [Amuvatinib (MP-470); MP-470]
- relative viability [1]: 0.861 ± 0.067
- relative viability [2]: 0.848 ± 0.057
- relative viability [3]: 0.917 ± 0.15
- relative viability [4]: 1.07 ± 0.072

Compound: Cc1ccc(NC(=O)c2ccc(CN3CCN(C)CC3)cc2)cc1Nc1nccc(-c2cccnc2)n1
- relative viability [1]: 0.902 ± 0.12
- relative viability [2]: 0.867 ± 0.096
- relative viability [3]: 0.976 ± 0.13
- relative viability [4]: 1 ± 0.093

Compound: Cc1cnc(-c2cnc(NCCNc3ccc(C#N)cn3)nc2-c2ccc(Cl)cc2Cl)[nH]1
- relative viability [1]: 0.847 ± 0.064
- relative viability [2]: 0.834 ± 0.016
- relative viability [3]: 0.788 ± 0.059
- relative viability [4]: 0.732 ± 0.097

Compound: Nc1nc(Cl)nc2c1ncn2[C@H]1C[C@H](O)[C@@H](CO)O1 [Cladribine]
- relative viability [1]: 0.723 ± 0.12
- relative viability [2]: 0.729 ± 0.099
- relative viability [3]: 0.386 ± 0.1
- relative viability [4]: 0.305 ± 0.075

Compound: NC(N)=NC(N)=NCCc1ccccc1 [Phenformin hydrochloride]
- relative viability [1]: 0.897 ± 0.13
- relative viability [2]: 0.864 ± 0.068
- relative viability [3]: 0.955 ± 0.058
- relative viability [4]: 0.966 ± 0.13
